Source: PubChem BioAssay AID1159580 (chemical genetic matrix, 2015)
In all, about 5,500 compounds went through this assay and about 2,000 (36%) were called active. About 18% were inconclusive and are not listed. Cut-off read from the data, not from the text of the source: active = normalized growth mostly below about 0.91 (no sharp cut-off); inconclusive = no clear call, values can overlap the other calls; inactive = mostly above about 0.92. Some of the results follow.

Assay: chemical genetic growth profiling, strain panel (AID 1159580);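 note: tested at 20 µM; growth read once vehicle control cultures reached saturation at 30 °C; 1 = growth at the plate median or of vehicle wells; lower values mean less growth of the strain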
Conditions: S. cerevisiae deletion strains, growth OD

Measured: normalized growth

Cc1ccc2cc(NC(=O)c3ccco3)ccc2n1
inactive: locus YAL013W, strain DEP1, active compounds read low 0.987 | locus YBR229C, strain ROT2, active compounds read low 0.998 | locus YCL061C, strain MRC1, active compounds read low 0.991 | locus YDL101C, strain DUN1, active compounds read low 1.02 | locus YDR150W, strain NUM1, active compounds read low 0.901 | locus YGR078C, strain PAC10, active compounds read low 0.989 | locus YGR229C, strain SMI1, active compounds read low 0.989 | locus YHR087W, strain rtc3, active compounds read low 1.01 | locus YJR043C, strain POL32, active compounds read low 0.998 | locus YJR075W, strain HOC1, active compounds read low 0.994 | locus YLR039C, strain RIC1, active compounds read low 0.972 | locus YLR058C, strain SHM2 (second series), active compounds read low 1.01 | locus YLR262C, strain YPT6, active compounds read low 1.01 | locus YML094W, strain GIM5, active compounds read low 0.96 | locus YMR219W, strain ESC1, active compounds read low 1 | locus YMR263W, strain SAP30, active compounds read low 0.938 | locus YNL128W, strain TEP1, active compounds read low 0.962 | locus YNL153C, strain GIM3, active compounds read low 1 | locus YNL322C, strain KRE1, active compounds read low 1.01 | locus YPL055C, strain LGE1, active compounds read low 0.92
active: locus YEL061C, strain CIN8, active compounds read low 0.895 | locus YHR030C, strain SLT2, active compounds read low 0.309 | locus YKL190W, strain CNB1, active compounds read low 0.9 | locus YLR085C, strain ARP6, active compounds read low 0.286 | locus YMR307W, strain GAS1, active compounds read low 0.518 | locus YNL298W, strain CLA4 (second series), active compounds read low 0.807 | locus YNR030W, strain Alg12, active compounds read low 0.841 | locus YPL241C, strain CIN2, active compounds read low 0.804 | locus YPR135W, strain CTF4, active compounds read low 0.385
